Whole data set: some 16,000 sequences, median “Z-score” near -0.37, cut for the highest 2% near 3.1. Only a selection was taken, and the highest values are over-represented in it overall.
Test system: RBM10 RRM1-ZnF-RRM2 (GST-tagged construct)
Assay: RNAcompete 7-mer binding Z-score; higher = stronger binding preference
Procedure: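 RNAcompete: 20 pmol GST-tagged RBM10 RNA-binding constructs were incubated with a designed RNA pool of about 241,000 sequences up to 41 nt (1.5 nmol) on glutathione beads for 30 min at 4 °C and washed. Bound RNAs were identified by microarray hybridisation. Each RNA 7-mer is scored by a one-sided Z-score of its enrichment, computed over probes that contain the 7-mer within longer pool sequences.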

First: UACCUGC
Second: GUCCGUA
The “RNAcompete 7-mer binding Z-score” value of the first is lower: -0.887 for the first, -0.471 for the second.

Compared with GGAGUCA, ACAGGGG is higher in “RNAcompete 7-mer binding Z-score” value: 1.05 for the first, 3.19 for the second.

First: UCAGGGG
Second: ACAGGAG
The “RNAcompete 7-mer binding Z-score” value of the first is lower: 1.46 for the first, 2.7 for the second.

Going from GCAGGGC to ACAGGGA, the “RNAcompete 7-mer binding Z-score” value rises from 1.51 to 3.47.

Compared with GCAGGGU, ACAGGGU is lower in “RNAcompete 7-mer binding Z-score” value: 3.35 for the first, 3.11 for the second.

Going from CCAGGGG to ACAGGGC, the “RNAcompete 7-mer binding Z-score” value rises from 1.43 to 2.36.

Compared with GCAGGGG, CCAGGGU is lower in “RNAcompete 7-mer binding Z-score” value: 3.15 for the first, 1.18 for the second.

First: CCAGGGA
Second: AUAUACC
The “RNAcompete 7-mer binding Z-score” value of the first is higher: 1.51 for the first, -0.628 for the second.

First: CAUUCUC
Second: UGCACAU
The “RNAcompete 7-mer binding Z-score” value of the first is lower: -0.857 for the first, -0.362 for the second.

Compared with UCACAAG, CUCGCGU is lower in “RNAcompete 7-mer binding Z-score” value: -0.256 for the first, -0.635 for the second.

First: CGGAUCA
Second: AAGGUGC
The “RNAcompete 7-mer binding Z-score” value of the first is lower: 0.578 for the first, 2.55 for the second.

First: AAGGUGU
Second: AAGGUGA
The “RNAcompete 7-mer binding Z-score” value of the first is lower: 2.26 for the first, 3.62 for the second.

First: GAGGUGA
Second: AAGGUGG
The “RNAcompete 7-mer binding Z-score” value of the first is lower: 2.6 for the first, 4.32 for the second.

Compared with GAGGUGU, GAGGUGG is higher in “RNAcompete 7-mer binding Z-score” value: 2.31 for the first, 3.37 for the second.

Compared with CAGGUGA, GAGGUGC is higher in “RNAcompete 7-mer binding Z-score” value: 1.54 for the first, 1.65 for the second.

Going from AUUCUCC to AGCAACG, the “RNAcompete 7-mer binding Z-score” value rises from -0.679 to 0.359.

Going from UGCCACU to UCUCCCA, the “RNAcompete 7-mer binding Z-score” value rises from -0.741 to -0.697.

First: GCUAAUA
Second: GAUAUGA
The “RNAcompete 7-mer binding Z-score” value of the first is lower: -0.282 for the first, 0.643 for the second.

Going from GAGUGGA to CAGUGGG, the “RNAcompete 7-mer binding Z-score” value falls from 3.07 to 2.93.

First: UAGUGGA
Second: AAGUGGA
The “RNAcompete 7-mer binding Z-score” value of the first is lower: 1.52 for the first, 3.2 for the second.

Compared with AAGUGGG, AAGUGGU is lower in “RNAcompete 7-mer binding Z-score” value: 3.5 for the first, 1.6 for the second.

First: CCCCUCG
Second: GUCAGAG
The “RNAcompete 7-mer binding Z-score” value of the first is lower: -0.573 for the first, 0.406 for the second.

Going from GCUGCGG to AAUGCGA, the “RNAcompete 7-mer binding Z-score” value falls from 1.05 to 0.286.

Compared with CGGCACA, UAGACGC is lower in “RNAcompete 7-mer binding Z-score” value: 0.133 for the first, -0.333 for the second.

Going from UGGGUUG to GGGGUUC, the “RNAcompete 7-mer binding Z-score” value falls from 2.56 to 1.83.

Going from AGGGUUA to AGGGUUC, the “RNAcompete 7-mer binding Z-score” value falls from 3.86 to 0.996.

First: AGGGUUG
Second: GGGGUUG
The “RNAcompete 7-mer binding Z-score” value of the first is higher: 3.34 for the first, 3.23 for the second.

Compared with GGGGUUA, UGGGUUA is lower in “RNAcompete 7-mer binding Z-score” value: 3.07 for the first, 2.83 for the second.

First: CGGGUUG
Second: GUAGUCU
The “RNAcompete 7-mer binding Z-score” value of the first is higher: 2.32 for the first, -0.256 for the second.

Compared with CCGUUUU, UGCAUAU is higher in “RNAcompete 7-mer binding Z-score” value: -1.01 for the first, -0.49 for the second.

Compared with UUUCACU, UCAUUAU is higher in “RNAcompete 7-mer binding Z-score” value: -0.704 for the first, -0.621 for the second.

Compared with UACCGAA, CUUACAA is lower in “RNAcompete 7-mer binding Z-score” value: -0.428 for the first, -0.785 for the second.

Compared with GUAAGUC, CCGAACU is lower in “RNAcompete 7-mer binding Z-score” value: -0.0743 for the first, -0.839 for the second.

Compared with CCCACCC, GGGGAGU is higher in “RNAcompete 7-mer binding Z-score” value: -0.337 for the first, 2.86 for the second.

Compared with AGGGAGU, CGGGAGG is lower in “RNAcompete 7-mer binding Z-score” value: 3.13 for the first, 2.96 for the second.

Compared with GGGGAGG, UGGGAGG is higher in “RNAcompete 7-mer binding Z-score” value: 3.33 for the first, 4.58 for the second.

First: UGGGAGU
Second: UGGGAGA
The “RNAcompete 7-mer binding Z-score” value of the first is lower: 1.95 for the first, 2.56 for the second.

Compared with AGGGAGG, GGGGAGA is lower in “RNAcompete 7-mer binding Z-score” value: 3.18 for the first, 2.53 for the second.

First: CAUGGCC
Second: GUUGCCU
The “RNAcompete 7-mer binding Z-score” value of the first is higher: -0.344 for the first, -0.613 for the second.

Going from AGGUUAC to GAUCGCU, the “RNAcompete 7-mer binding Z-score” value falls from 0.538 to -0.697.

Compared with CGGGUCC, GCGAGGG is higher in “RNAcompete 7-mer binding Z-score” value: 0.723 for the first, 3.86 for the second.

Compared with ACGAGGC, GCGAGGA is higher in “RNAcompete 7-mer binding Z-score” value: 0.742 for the first, 2.06 for the second.

First: ACGAGGU
Second: ACGAGGG
The “RNAcompete 7-mer binding Z-score” value of the first is lower: 1.36 for the first, 3.71 for the second.

Compared with UCGAGGG, AAAGCAA is lower in “RNAcompete 7-mer binding Z-score” value: 1.93 for the first, 0.563 for the second.

Compared with AGCAGAA, GUAAGGA is higher in “RNAcompete 7-mer binding Z-score” value: 0.701 for the first, 3.28 for the second.

Compared with GUAAGGG, CUAAGGA is lower in “RNAcompete 7-mer binding Z-score” value: 3.65 for the first, 0.286 for the second.

Compared with AUAAGGU, UUAAGGA is lower in “RNAcompete 7-mer binding Z-score” value: 1.74 for the first, 0.982 for the second.

First: AUAAGGA
Second: CUAAGGG
The “RNAcompete 7-mer binding Z-score” value of the first is higher: 2.16 for the first, 1.35 for the second.

First: GUAAGGC
Second: AUAAGGG
The “RNAcompete 7-mer binding Z-score” value of the first is lower: 2.12 for the first, 3.85 for the second.

Compared with GAUCGUU, AUUAAUA is lower in “RNAcompete 7-mer binding Z-score” value: -0.464 for the first, -0.544 for the second.

Compared with AAUAGAG, AAGUUGC is lower in “RNAcompete 7-mer binding Z-score” value: 0.742 for the first, -0.293 for the second.

Compared with UGCUCCC, AUGAAGG is higher in “RNAcompete 7-mer binding Z-score” value: -0.821 for the first, 2.82 for the second.

Going from GAGAAGG to GUGAAGG, the “RNAcompete 7-mer binding Z-score” value falls from 4.54 to 3.69.

First: AAGAAGG
Second: AAGAAGU
The “RNAcompete 7-mer binding Z-score” value of the first is higher: 3.81 for the first, 0.818 for the second.

Compared with UAGAAGU, CUGAAGG is higher in “RNAcompete 7-mer binding Z-score” value: 0.319 for the first, 0.902 for the second.

Compared with UAGAAGG, AAGAAGA is lower in “RNAcompete 7-mer binding Z-score” value: 3.2 for the first, 1.03 for the second.

Going from UAGAAGA to GAGAAGA, the “RNAcompete 7-mer binding Z-score” value rises from 0.348 to 1.04.

Going from CAGAAGG to UAUCUAC, the “RNAcompete 7-mer binding Z-score” value falls from 2.37 to -0.548.

In the case of UCACCAA, the “RNAcompete 7-mer binding Z-score” value is reported as -0.65.
